# Compounds with a hit are over-represented: about 19% of the library has one in this group of screens.
# HepG2 tox = qHTS for Inhibitors of TGF-b: Cytotox Counterscreen | HepG2 CAGA-GFP viability, ATP luminescence, 18 h | Potency, µM (titrated, usually from 46.1 µM), inactives show at the top dose activity change, negative = cytotoxicity, actives largely listed as cytotoxic | 0.76% of 410,000 active | AID 588856, 2011; note: potency is the fitted concentration of half-maximal effect
#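 CellTiter-Glo luminescence gave cytotoxicity after 18 hours at 37 degrees C. The cells were HepG2 CAGA-GFP in 1% FBS DMEM, stimulated with 500 pg/mL TGF-beta after compound addition. %Activity was normalised to no-cell wells (complete cell-killing) and DMSO (no toxicity), and curves were fitted and classified.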
# TDP1 inh = qHTS Assay for Inhibitors of Tyrosyl-DNA Phosphodiesterase (TDP1); recombinant TDP1, AlphaScreen DNA substrate cleavage; AID 485290, 2010; 0.28% of 350,000 active; Tyrosyl-DNA phosphodiesterase 1 (Homo sapiens), Q9NUW8; Potency, µM (doses to about 130 µM), for the others: top-dose activity change, negative = inhibition, usual class: inhibitors; note: potency is the fitted concentration of half-maximal effect; % is set by controls: 0 for no effect and ±100 for the full control effect; nearly all actives have a fitted effect of over 40% in size
# Target sequence (Q9NUW8 whole entry, looked up): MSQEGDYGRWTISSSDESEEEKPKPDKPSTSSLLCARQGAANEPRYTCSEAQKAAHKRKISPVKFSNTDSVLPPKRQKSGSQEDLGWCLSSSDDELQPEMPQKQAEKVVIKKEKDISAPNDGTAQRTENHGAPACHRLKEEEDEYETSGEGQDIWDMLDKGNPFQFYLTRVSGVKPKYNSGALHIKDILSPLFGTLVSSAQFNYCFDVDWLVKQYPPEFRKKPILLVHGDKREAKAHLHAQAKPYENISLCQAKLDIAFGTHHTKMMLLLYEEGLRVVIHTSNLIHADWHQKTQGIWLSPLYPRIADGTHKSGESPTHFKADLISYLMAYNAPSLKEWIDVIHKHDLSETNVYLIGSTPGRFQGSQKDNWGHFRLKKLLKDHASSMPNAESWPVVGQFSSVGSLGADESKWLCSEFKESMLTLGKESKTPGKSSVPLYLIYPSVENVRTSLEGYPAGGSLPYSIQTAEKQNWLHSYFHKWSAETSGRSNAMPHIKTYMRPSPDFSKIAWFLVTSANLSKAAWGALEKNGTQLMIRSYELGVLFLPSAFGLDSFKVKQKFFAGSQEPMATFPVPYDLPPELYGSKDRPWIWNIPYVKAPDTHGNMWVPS
#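 Steps: enzyme plus compound, 15 min RT; add biotin/phosphotyrosine-FITC oligonucleotide (15 nM final), react 5 min; add donor/acceptor beads (10 ug/ml final), 10 min; read AlphaScreen. Tdp1 at 1 nM final.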
# IL1B secr inh = qHTS for Inhibitors of Inflammasome Signaling: IL-1-beta AlphaLISA Primary Screen; THP-1 LPS/ATP IL-1B secretion, AlphaLISA, 16 h; stronger effect = lower value; activity change, % at 57.5 µM; 4.7% of 360,000 active; in the data active = activity change below about -50%; inconclusive = mostly about -30% to -49%; note: % is set by controls: 0 for no effect and ±100 for the full control effect
#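 THP-1 cells pretreated 1 hr with compounds (up to 57.5 uM final), then stimulated with LPS (250 ng/mL final) plus ATP (1.25 mM final); secreted IL-1B measured by AlphaLISA after 16 hr, decreased signal indicating inhibition.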
# DT40 TDP1 CPT = qHTS for Inhibitors of human tyrosyl-DNA phosphodiesterase 1 (TDP1): qHTS in cells in presence of CPT; 12% of 420,000 active; chicken DT40 Tdp1-/-;hTDP1 cells + 20 nM CPT, ATP luminescence, 48 h; Potency, µM (top dose mostly 46.2 µM), for the others: at the top dose activity change, negative = growth inhibition, actives largely listed as inhibitors; AID 686979, 2013; note: potency is the fitted concentration of half-maximal effect; % is set by controls: 0 for no effect and ±100 for the full control effect; nearly all actives have a fitted effect of over 55% in size
#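 Cell growth measured by CellTiter-Glo luminescence after a minimum 48 h, 37 C compound exposure with 20 nM CPT in Tdp1-knockout DT40 cells stably expressing hTDP1, seeded 400/well; qHTS titration format.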
# TDP1 cell noCPT = qHTS for Inhibitors of human tyrosyl-DNA phosphodiesterase 1 (TDP1): qHTS in cells in absence of CPT | DT40 Tdp1-/- hTDP1 cells, no CPT, ATP luminescence, 48 h | Potency, µM (titrated, usually from 46.2 µM), for inactives: at the highest dose activity change, negative = growth inhibition, usual class: inhibitors | 15% of 420,000 active; note: potency is the fitted concentration of half-maximal effect; % is set by controls: 0 for no effect and ±100 for the full control effect; nearly all actives have a fitted effect of over 55% in size
#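 DT40 Tdp1-/-;hTDP1 cells, no CPT (DMSO vehicle only), 400 cells/well; compounds pin-transferred; ≥48 hr, 37 °C; CellTiter-Glo 30 min RT dark, luminescence read.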
# TGFb SMAD3 inh = qHTS for Inhibitors of TGF-b; HepG2 CAGA-GFP TGF-b/SMAD3 reporter, GFP fluorescence, 18 h; TGF-beta stimulated, 500 pg/mL final; Potency, µM (highest dose often 46.1 µM), inactives show top-dose activity, negative = inhibition, actives largely listed as inhibitors; 1.2% of 410,000 active; note: potency is the fitted concentration of half-maximal effect; % is set by controls: 0 for no effect and ±100 for the full control effect; nearly all actives have a fitted effect of over 65% in size
#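 Smad-responsive CAGA-GFP expression was quantified in HEPG2 cells exposed to compounds and 500 pg/mL final TGF-beta for 18 h at 37 degrees C; unstimulated wells defined full inhibition.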
# * hit, by the source's call; i = inactive; ? = inconclusive; · = no result given; ! = not confirmed by another sample; [ ] = remark or other dose. Unless noted, calls come from the whole dose curve; as a rule, active = well fitted curve in the direction sought with a large enough effect; inconclusive = small, poorly fitted or top-dose-only effect, or another doubt; inactive = no such curve, though single readings can be large; an effect the other way counts as inactive or inconclusive.
SMILES,HepG2 tox,TDP1 inh,IL1B secr inh,DT40 TDP1 CPT,TDP1 cell noCPT,TGFb SMAD3 inh
CCN(CC(=O)Nc1ccc2c(c1)OCO2)Cc1nc2ccccc2c(=O)[nH]1,-24%,7%,-4,?,?,14%
Cc1ccc(C(=O)c2oc3ccccc3c2NC(=O)Cc2coc3c(C)c(C)ccc23)cc1,-3%,-4%,·,-2%,-5%,-2%
CC(=O)Nc1ccc(Nc2nc3ccc(C)cc3n3nnnc23)cc1,-33%,8%,·,6.5µM*,6.5µM*,-16%
CCN(CC)CCCNc1oc(-c2ccc(OC)cc2)nc1C#N,6%,2%,·,?,?,-16%
O=[N+]([O-])c1nn(-c2ccc3c(c2)OCCO3)n(O)c1=NCc1ccc(F)cc1,-11%,-5%,-76*,?,?,?
O=C(N=Nc1c(O)[nH]c2ccc(Br)cc12)c1cc(-c2cccs2)nc2ccccc12,-40%,-2%,20,4.6µM*,6.5µM*,-3%
CCCc1cc(=O)[nH]c(SCC(=O)N2CCN(c3ccccc3OC)CC2)n1,1%,2%,·,-5%,-17%,·
O=C(Cc1ccccc1)NCc1cccnc1,5%,0%,5,5%,-19%,0%
COc1ccccc1CNC(=O)C1CCN(S(=O)(=O)c2ccc3nc4c(c(C(=O)O)c3c2)CCCC4)CC1,-5%,0%,-5,0%,29%,3%
COc1ccc(C2CC(c3ccccc3)Oc3cc(C)c(Cl)c(C)c32)cc1 (centres undefined),-24%,3%,·,·,·,-19%
CCN(C(=O)C(C)Sc1ccc(S(=O)(=O)N2CCOCC2)cn1)c1ccccc1 (centres undefined),-34%,2%,-13,?,18µM*,-15%
Cc1ccc(NC(=O)c2ccc(=O)n(CC(=O)Nc3cc(C)cc(C)c3)n2)cc1,0%,3%,·,3%,-25%,-1%
Cc1c(C(=O)NCCN(C)C)sc2nc3n(c(=O)c12)CCC3,-13%,6%,·,0%,-1%,-30%
Cc1ccc(Cn2c(Cc3ccccc3)nc3ccccc32)cc1,16µM*!,1%,8,18µM*!,16µM*,?
COc1cc2nc3c(c([Si](C)(C)C(C)(C)C)c2cc1OC)Cn1c-3cccc1=O,·,1%,·,·,·,·
CC[N+](CC)(CC)CC(=O)Nc1c(C)cccc1C,-1%,-9%[56.1 µM],4,18µM*!,14%,-2%
O=C(CSc1ncccn1)Nc1cccc(S(=O)(=O)N2CCOCC2)c1,-7%,2%,21,-10%,-25%,-17%
Cc1cc(-c2ccc(C)c(S(=O)(=O)NCCC(C)N3CCCCCC3)c2)on1 (centres undefined),-31%,5%,-2,-20%,-20%,-8%
COc1ccc(S(=O)(=O)N2CCCCCC2)cc1C(=O)N(C)CCOc1ccccc1,0%,0%,-5,?,18µM*,?
COc1ccc(C)cc1NC(=O)c1sc2ncnc(N3CCN(c4ccccn4)CC3)c2c1C,-9%,1%,-6,16µM*,18µM*,2%
Cc1cccc(C(=O)Nc2cccc(C(=O)OCc3cc(=O)n4ccsc4n3)c2)c1,-29%,4%,·,4%,-17%,-5%
COc1ccc(N2CCC(CNC(=O)Nc3ccccc3)C2)cc1 (centres undefined),-21%,11%,-1,-8%,?,-3%
NC(=O)c1ncn([C@@H]2O[C@H](CNCc3ccc(OCC(=O)Nc4ccccn4)cc3)[C@@H](O)[C@H]2O)n1,-8%,·,9,-12%,-3%,2%
Cc1ccc(NC(=O)c2sc3nc(C)cc(C)c3c2N)cc1,-13%,·,16,-3%,?,1%
Brc1ccc[n+](CCc2ccccc2)c1,-21%,·,·,-7%,-24%,17%
SMILES,HepG2 tox,TDP1 inh,IL1B secr inh,DT40 TDP1 CPT,TDP1 cell noCPT,TGFb SMAD3 inh
Cc1nn(C)c2c1c(-c1ccccc1)cc(=O)n2Cc1ccc(F)cc1,-10%,-8%,·,16µM*,?,6%
O=S(=O)(c1ccccc1)N1CCN(c2ncnc3scc(-c4ccccc4)c23)CC1,6%,13%,-4,16µM*,?,4%
C(=N\Nc1nc2ccccc2[nH]1)/c1cccc2nccnc12,-17%,8%,·,2.9µM*,4.1µM*,-7%
COc1cc(C(=O)Nc2nnc(CC(C)(C)C)s2)cc(OC)c1OC,-26%,·,·,13µM*,?,?
COc1ccc(N2CCN(C(=S)Nc3cc(C)ccc3C)CC2)cc1,0%,-4%,4,-9%,-11%,-4%
Cc1nc2ccc(C(=O)N3c4ccccc4N=C(c4ccc5c(c4)OCO5)C3C(=O)NCc3ccccc3)cc2[nH]1 (centres undefined),·,·,-2,2.1µM*,1.6µM*,·
O=C(CCC(=O)N1CCSc2ccccc21)NCc1ccccc1Cl,-17%,2%,·,10µM*,?,·
CO/N=C/C(=N\Nc1ccc(C)cc1)C(=O)c1ccc(OC)cc1,16%,2%,-10,4.1µM*,3.3µM*,-3%
CCOc1ccc(N=C2NN=C(c3cc(C)n(CC4CCCO4)c3C)CS2)cc1 (centres undefined),-11%,8%,23,?,23µM*,6%
Cc1[nH]oc(=O)c1N=Nc1ccc2[nH]c(=O)[nH]c2c1,-6%,·,-1,-14%,-17%,0%
COc1ccc(OC)c(NC(=O)CC2C(=O)NCCN2C(=O)Nc2cccc(Cl)c2)c1 (centres undefined),-30%,6%,-66*,?,-14%,2%
CC(C)CNc1nnnc2c1sc1nc(N3CCOCC3)c3c(c12)CC(C)(C)SC3,7%,6%,-4,29µM*,?,-9%
Cc1ccc(S(=O)(=O)c2nnn3c2nc(NC(C)C)c2cc(Cl)ccc23)cc1C,1%,1%,·,14%,2%,11%
O=C(CN1CCN(c2ccc(F)cc2)CC1)Nc1ccccc1Br,-7%,·,-16,-3%,?,0%
Cc1nn(-c2ccccc2)c(Cl)c1C(=O)NCC1CCCO1 (centres undefined),-29%,0%,-2,-9%,-5%,-1%
Cc1ccc(S(=O)(=O)N2CCC(C(=O)N(C)C3CCS(=O)(=O)C3)CC2)cc1 (centres undefined),-29%,3%,24,23µM*,?,0%
